Bioassay records deposited in PubChem by National Center for Advancing Translational Sciences (NCATS).
AMA1 RON2 block: AMA1-RON2 (P. falciparum) interaction inhibition. 360,000 tested, 0.2% active. Potency, µM (top dose mostly 58.2 µM), actives largely listed as inhibitors. AlphaScreen AMA1-biotinylated RON2 peptide binding; further: nearly all actives have a fitted effect of over 45% in size
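AMA1 (3D7) with his tag at 25 nM final met compounds first, then biotinylated RON2 peptide at 25 nM; detection used donor plus acceptor beads, 10 µg/mL apiece, read by AlphaScreen after 30 min at room temperature.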
Pf growth 96h: P. falciparum growth inhibition at 96 hour, primary screen for plastid delayed-death inhibitors | Potency, µM (highest dose often 28.7 µM), hits mostly inhibitors | P. falciparum luciferase reporter growth, 96 h | 320,000 tested, 6.9% active
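P. falciparum expressing integrated firefly luciferase grown in erythrocytes (2% hematocrit, 0.05% parasitemia final) with compounds for 96 hours at 37 C, 5% CO2. Growth inhibition read as loss of luminescence after adding luciferase detection reagent.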
VACV mCherry inh: inhibitors of vaccinia virus infection (mCherry reporter signal); Vaccinia virus mCherry reporter infection, fluorescence; Potency, µM (series often up to 36.5 µM), actives largely listed as inhibitors; 310,000 tested, 0.63% active; calls by dose curve; tested in A549 cells; further: nearly all actives have a fitted effect of over 35% in size
Vaccinia Venus: vaccinia inhibition (Venus reporter) | 330,000 tested, 0.46% active | Potency, µM (doses to about 36.5 µM), usual class: inhibitors | Vaccinia virus Venus reporter expression, fluorescence; calls by dose curve; tested in A549 cells; further: nearly all actives have a fitted effect of over 30% in size
Pf growth 48h: P. falciparum growth inhibition at 48 hours (one generation) | P. falciparum luciferase growth in erythrocytes, 48 h | Potency, µM (titrated, usually from 28.7 µM), usual class: inhibitors | 310,000 tested, 5.9% active | AID 504832
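Cell-based growth assay: transgenic P. falciparum expressing firefly luciferase, cultured in red cells within RPMI 1640 containing 0.5% w/v Albumax, 24 mM bicarbonate and gentamycin. A drop in luciferase activity indicates inhibition.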
A number is an active result; - = inactive; ? = inconclusive; . = no result given; ! = not active in a repeat. Hits are enriched below; roughly 8.7% of the tested compounds scored in any of these assays. Unless noted, the call rests on the fitted dose curve; in most records, active means well fitted curve in the direction sought with a large enough effect; inconclusive means small, poorly fitted or top-dose-only effect, or another doubt; inactive means no such curve, though single readings can be large; an effect the other way counts as inactive or inconclusive.

SMILES	AMA1 RON2 block	Pf growth 96h	VACV mCherry inh	Vaccinia Venus	Pf growth 48h
CC1CCc2[nH]c3ccc(C(=O)N4CCCC(C(F)(F)F)C4)cc3c2C1 (stereo not given)	?	?	-	-	?
O=S(=O)(c1cccc(S(=O)(=O)N2CCN(c3ncccn3)CC2)c1)N1CCOCC1	-	12µM	-	-	-
CCCc1cc(=O)[nH]c(SCC(=O)N2CCN(S(=O)(=O)c3ccccc3)CC2)n1	-	?	-	-	-
O=C(CSc1nnc2scc(-c3ccc(Cl)cc3)n12)Nc1ccc(F)cc1	.	.	-	-	.
Cc1oc(-c2ccc(Cl)cc2)nc1CN1CCC(C(=O)NCCCN2CCCC(C)C2)CC1 (stereo not given)	-	-	.	.	2.08µM
CCOC(=O)c1c(-c2ccc(C)o2)csc1NC(=S)NC(=O)c1ccc(F)cc1	-	7.4µM	-	-	8.3µM
COc1ccc(C(=O)O/N=C(\N)c2ccncc2)cc1OC	-	?	-	-	?
COc1cc(OC)cc(C(=O)NNC(=O)c2ccccn2)c1	-	?	?	?	9.3µM
Cc1cc(C)cc(N=Cc2c(O)c3ccccc3oc2=O)c1	-	?	-	-	-
CCCCOc1ccc(CSCCNC(=S)Nc2ccccc2)cc1	-	-	-	-	?
Cc1ccnn1CCC(=O)N1CCCC(Nc2ccc(F)c(F)c2)C1 (stereo not given)	-	12µM	-	-	-
Cc1ccc(-c2noc(-c3cccnc3NCc3ccc(Cl)cc3)n2)cc1	.	.	-	-	.
CCOC(=O)C1(CC2CCCCO2)CCN(C(=O)Nc2ccccc2SC)CC1 (stereo not given)	-	12µM	-	-	?
O=C(C1CCN(S(=O)(=O)c2cccc3nsnc23)CC1)N1CCN(c2ccccc2F)CC1	-	2.6µM	-	?	-
CCc1ccc(NC(=O)Cc2ccc(-n3cccc3)cc2)cc1	-	2.1µM	-	-	-
COc1ccc(N2CCN(C(=O)c3cc(C4CC4)nn3-c3ccccc3)CC2)cc1	?	?	.	.	-
COc1ccc(C(=O)Nc2ccc(-c3cn4ccsc4n3)cc2)cc1S(=O)(=O)N1CCOCC1	-	0.33µM	.	.	?
CC(C)Nc1nc(Cl)nc(NNC(=O)C(C)Oc2ccccc2)n1 (stereo not given)	-	1.7µM	.	.	-
COC1=C(Nc2ccc(O)cc2)C(=O)c2ccccc2C1=O	?	12µM	14µM	16µM	?
COc1ccc(C(=O)N/C(=C\c2cn(C)c3ccccc23)C(=O)N2CCN(C)CC2)cc1	-	-	?	-	?
CC(=O)NCCn1c(SCC(=O)NCc2ccco2)nc2ccccc2c1=O	-	4.7µM	.	.	-
CCN(CC)CCNC(=O)C12CC3CC(CC(C3)C1)C2	-	-	-	-	.
Cn1c(SCC2CCCO2)nnc1C1CCN(Cc2ccco2)CC1 (stereo not given)	.	.	-	-	.
O=C(CCl)N1N=C(c2ccco2)CC1c1cccs1 (stereo not given)	-	?	8.9µM	?	12µM
CC(C)(C)NC(=O)COC(=O)c1c2c(nc3ccccc13)CCC2	-	5.2µM	-	-	?
SMILES	AMA1 RON2 block	Pf growth 96h	VACV mCherry inh	Vaccinia Venus	Pf growth 48h
Cc1ccc(NC(=O)C2CCN(C(=O)c3cnn(-c4ccccc4)c3-n3cccc3)CC2)cc1	.	.	-	-	.
CCN(CC)S(=O)(=O)c1ccc2oc(SCC(=O)Nc3cc(C)on3)nc2c1	-	2.1µM	10µM	?	?
COc1cccc(-n2c(=O)c3sc4ccccc4c3n(CC(=O)Nc3ccc(F)cc3F)c2=O)c1	.	.	-	-	.
Cc1ccc2c(=O)cc(C(=O)Nc3cccc(C(F)(F)F)c3)oc2c1C	.	.	-	-	.
COC(=O)c1nc(NC(=O)C(C)C)n[nH]1	-	5.9µM	-	-	?
CCc1cccc(NC(=O)CN2c3ccccc3S(=O)(=O)c3ccccc32)c1	.	.	-	-	.
COc1cccc(C(c2sc3nc(-c4ccco4)nn3c2O)N2CCC(C)CC2)c1 (stereo not given)	.	.	-	-	.
Cc1cc(C(=O)C(=O)Nc2nnc(C(C)C)s2)c(C)n1-c1ccccc1	.	.	-	-	.
O=C(c1cccc(Cn2cccn2)c1)N1CCC(n2c(C3CCCO3)nc3cc(C(F)(F)F)ccc32)CC1 (stereo not given)	.	.	-	-	.
CCOC(=O)C1(CC2CCCCO2)CCN(C(=O)Nc2ccccc2)CC1 (stereo not given)	-	-	-	-	?
CCOC(=O)c1c(C)n(-c2ccc(C)cc2)c2ccc(O)c(CN(C)C)c12	-	-	?	-	10µM
O=C(NCCCN1CCN(c2ccccc2F)CC1)c1nnc(Cc2ccc(Cl)cc2Cl)o1	.	.	-	-	.
CCN(CC)S(=O)(=O)c1ccc(C(=O)Oc2ccc3c(c2)OCO3)cc1	-	3.3µM	-	-	-
O=C(/C=C\c1ccco1)Nc1ccc(N2CCN(C(=O)c3ccccc3)CC2)cc1	-	5.9µM	?	-	?
CCn1c(SCC(N)=O)nc2cc(S(=O)(=O)N3CCOCC3)ccc21	-	-	-	-	-
COc1cc(OC)cc(-c2n[nH]c(=S)n2-c2cc(OC)ccc2OC)c1	-	.	.	.	.
Cc1ccc(C)n1-c1cccc(S(=O)(=O)N2CCOCC2)c1	-	13µM	-	-	?
COc1ccc(/C=N/Nc2cc(C)nc(NS(=O)(=O)c3ccc(C)cc3)n2)cc1	-	-	-	?	-
Cc1ccc(C)c(NC(=S)N/N=C2\CCc3ccccc32)c1	-	5.2µM	.	.	-
CCOC1OC(=O)C(Cl)=C1Nc1ccc(C)cc1C (stereo not given)	-	2.33µM	-	-	?
COc1cc(/C=N/n2c(-c3cc(C)[nH]n3)n[nH]c2=S)cc(OC)c1O	-	-	-	-	-
COCc1cc(=O)[nH]c(Nc2nc3ccc(C)cc3o2)n1	?	?	.	?	2.9µM
O=C(c1cc(C(=O)NCc2ccccc2)c(=O)n(Cc2ccccc2)c1)c1cc(Br)ccc1O	-	0.41µM	?	?	1.5µM
CCN(CC)CCNc1ccc(CO)c2sc3ccccc3c(=O)c12	-	2.9µM	-	?	3.7µM
CC1CN(CC(O)COC(c2ccc(Cl)cc2)c2ccc(Cl)cc2)CC(C)O1 (stereo not given)	-	?	-	-	3.7µM
SMILES	AMA1 RON2 block	Pf growth 96h	VACV mCherry inh	Vaccinia Venus	Pf growth 48h
O=C(CCN1CCN(C(c2ccccc2)c2ccccc2)CC1)N/N=C/c1ccc(O)cc1	-	?	-	-	?
COc1ccccc1NC(=O)CC(NCc1ccccc1)C(=O)O (stereo not given)	-	2.6µM	-	-	-
CN(C)c1ccc(N=Nc2ccccc2Br)cc1	11µM	-	.	.	-
C#CCOCCOCCOCCNc1nc(N2CCN(C(=O)[C@H](CCCCN)n3cc(CN)nn3)CC2)nc(N2CCN(C(=O)[C@H](CCCCN)n3cc(CN)nn3)CC2)n1	-	.	-	-	.
Cc1cc(N/N=C/c2ccccc2[N+](=O)[O-])nc(-n2nc(C)cc2C)n1	-	0.657µM	10µM	?	0.928µM
O=[N+]([O-])c1cc(-c2nc(-c3ccccc3)no2)ccc1NC1CCCC1	.	.	-	-	.
CCN1/C(=C/C(C)=O)Sc2ccc(OC)cc21	-	?	?	-	-
Nc1ccc(-c2cc(NC=O)c3ncc(-c4cccc(C(F)(F)F)c4)n3c2)cn1	-	.	?	11µM	.
